{"source": "PubChem BioAssay (NCI)", "note": "Compounds without any hit were thinned out: in the full panel of roughly 83,000, 20% have a hit.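 Plates (96-well) were seeded with cells, treated with compound at one concentration, and incubated for 48 hours before percent growth was determined.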 The source made the active and inactive calls. How the source made its calls: active means growth percent below 10; inactive means the rest.", "data": [{"system": "IGROV1 ovarian", "assay": "NCI-60 one-dose screen, 48 h (100 = growth as untreated, 0 = no growth, -100 = all killed)", "settings": "10 µM unless noted", "values": [{"smiles": "CN1C(=O)N(C)C2Nn3c(s/c(=C\\c4ccccc4)c3=O)=NC21", "note": "(centres undefined)", "growth": "100% (inactive)"}, {"smiles": "COc1cc(C(=O)c2cc(C)c3[nH]c4ccc(C)cc4c3c2C)cc(OC)c1OC", "growth": "13.5% (inactive)"}, {"smiles": "CC(=O)N1CCN(c2ccc(OCC3CO[C@](Cn4ccnc4)(c4ccc(Cl)cc4Cl)O3)cc2)CC1", "note": "(some centres undefined)", "growth": "80.2% (inactive)"}, {"smiles": "CCOC(=O)/C(C#N)=C\\Nc1ccc2ncnc(Nc3ccc(Cl)cc3Cl)c2c1", "growth": "55% (inactive)"}, {"smiles": "Cn1cc(C(=O)c2nc(-c3cn(C)c4ccc(F)cc34)no2)c2cc(F)ccc21", "growth": "77.8% (inactive)"}, {"smiles": "c1cc(-c2nnc(SSc3ncnc4nc[nH]c34)o2)ccn1", "growth": "48.2% (inactive)"}, {"smiles": "C#Cc1cccc(NC(=O)Nc2ccccc2NC(=O)CCl)c1", "growth": "-54.4% [8.25 µM] (active)"}, {"smiles": "COc1ccc2c(c1OC)C(=O)O[C@H]2[C@H]1c2c(cc3c(c2OC)OCO3)CCN1C", "growth": "102% (inactive)"}, {"smiles": "Cc1ccc2c(-c3cc(-c4ccccc4)nc(N)c3C#N)cc(=O)oc2c1", "growth": "110% (inactive)"}, {"smiles": "N#Cc1c(-c2ccc(Cl)cc2)nc2c(c(-c3ccccc3)nn2-c2ccccc2)c1-c1ccc(O)cc1", "growth": "69.8% (inactive)"}, {"smiles": "CC(=O)c1ccc(Nc2nc(C(C)=O)c(C)s2)cc1", "growth": "98.2% (inactive)"}, {"smiles": "O=C(CCCCCCSc1nc(-c2ccccc2)cc(-c2ccccc2)n1)NO", "growth": "36.9% (inactive)"}, {"smiles": "Cc1cc(Cl)ccc1NS(=O)(=O)c1ccc(-c2cnc(C3CC3)o2)cc1", "growth": "23.3% (inactive)"}, {"smiles": "Brc1ccc2[nH]cc(-c3nc(-c4c[nH]c5ccncc45)cs3)c2c1", "growth": "-86.5% (active)"}, {"smiles": "COc1cc(C(=O)/C=C/c2c(Cl)nc3sccn23)cc(OC)c1OC", "growth": "79.8% (inactive)"}, {"smiles": "N/C(=N\\c1nc2ccccc2s1)NC(=O)Nc1cccc2ccccc12", "growth": "33.6% (inactive)"}]}, {"system": "OVCAR-3 ovarian", "assay": "NCI-60 one-dose screen, 48 h (100 = growth as untreated, 0 = no growth, -100 = all killed)", "settings": "10 µM unless noted", "values": [{"smiles": "O=C(Nn1c(NCC(=O)N2c3ccccc3Sc3ccccc32)nnc1-c1ccc(O)cc1)c1ccccc1", "growth": "114% (inactive)"}, {"smiles": "N#C/C(=C\\c1cccc2cnccc12)n1nnc2cccc(F)c21", "growth": "35.3% (inactive)"}, {"smiles": "O=C(S)CNC(=O)c1ccccc1", "growth": "101% (inactive)"}, {"smiles": "CN(C)c1ccc2nc3ccc(=[N+](C)C)c([N+](=O)[O-])c-3sc2c1", "growth": "-12.5% (active)"}, {"smiles": "O=C1c2ccccc2NC(n2sc3ccccc3c2=O)N1c1ccccc1", "note": "(centres undefined)", "growth": "101% (inactive)"}, {"smiles": "Cc1nc2ccccc2c(/C=C/c2ccccc2)c1C(=O)/C=C/c1ccc(C(F)(F)F)cc1", "growth": "-86.5% (active)"}, {"smiles": "CCOC(=O)c1nc(Nc2ccc(C(C)=O)cc2)sc1C", "growth": "105% (inactive)"}, {"smiles": "Oc1ccc(Cl)cc1Cc1cc(Cl)cc(Cl)c1O", "growth": "-8.34% (active)"}, {"smiles": "COc1nc2ccc(C)cc2cc1-c1nc2c(cnn2-c2ccc(Br)cc2)c(=O)[nH]1", "growth": "-17% (active)"}, {"smiles": "CC(=O)OC[C@H]1OC(Sc2sc(C(=O)c3ccc(Cl)cc3)c(N)c2-c2nc3ccccc3s2)[C@H](OC(C)=O)[C@@H](OC(C)=O)[C@@H]1OC(C)=O", "note": "(some centres undefined)", "growth": "103% (inactive)"}, {"smiles": "O=C1NC(=O)C(Cn2cnc3ccccc32)N1", "note": "(centres undefined)", "growth": "103% (inactive)"}, {"smiles": "COc1cc(/C=C/C(=O)/C=C/c2cc(OC)c3c(c2OC)OCO3)c(OC)c2c1OCO2", "growth": "0.304% (active)"}, {"smiles": "COc1c(B(O)O)cc(C)cc1-c1nc2ccc3[nH]ncc3c2c2c1CCCC2", "growth": "102% (inactive)"}, {"smiles": "CCCCCCN(CCCCCC)c1ccc(/C=C2/SC(=O)NC2=O)c(C)c1", "growth": "86.7% (inactive)"}, {"smiles": "COC(=O)c1ccc2[nH]c(O)c(C(=Nc3ccc(N(C)C(=O)CN4CCN(C)CC4)cc3)c3ccccc3)c2c1", "growth": "50.5% (inactive)"}, {"smiles": "CCOC(=O)CC1C(COC(=O)NC)OC(n2cnc3c(NC(=O)Nc4ccccc4)ncnc32)C1O[Si](C)(C)C(C)(C)C", "note": "(centres undefined)", "growth": "51.1% (inactive)"}, {"smiles": "CN1C(=O)N(C)C2Nn3c(s/c(=C\\c4ccccc4)c3=O)=NC21", "note": "(centres undefined)", "growth": "100% (inactive)"}, {"smiles": "COc1cc(C(=O)c2cc(C)c3[nH]c4ccc(C)cc4c3c2C)cc(OC)c1OC", "growth": "-16.4% (active)"}, {"smiles": "CC(=O)N1CCN(c2ccc(OCC3CO[C@](Cn4ccnc4)(c4ccc(Cl)cc4Cl)O3)cc2)CC1", "note": "(some centres undefined)", "growth": "99% (inactive)"}, {"smiles": "CN1CCN(Cc2ccc(NC(=O)c3cncc(C#Cc4cnccc4C#N)c3)cc2C(F)(F)F)CC1", "growth": "86.3% (inactive)"}, {"smiles": "CCOC(=O)/C(C#N)=C\\Nc1ccc2ncnc(Nc3ccc(Cl)cc3Cl)c2c1", "growth": "67.6% (inactive)"}, {"smiles": "Cn1cc(C(=O)c2nc(-c3cn(C)c4ccc(F)cc34)no2)c2cc(F)ccc21", "growth": "98.4% (inactive)"}, {"smiles": "c1cc(-c2nnc(SSc3ncnc4nc[nH]c34)o2)ccn1", "growth": "31.1% (inactive)"}, {"smiles": "CN(C)CC#Cc1ccc2ncc(C#N)c(Nc3ccc(F)c(Cl)c3)c2c1", "growth": "54.9% (inactive)"}, {"smiles": "C#Cc1cccc(NC(=O)Nc2ccccc2NC(=O)CCl)c1", "growth": "-74.8% [8.25 µM] (active)"}, {"smiles": "COc1ccc2c(c1OC)C(=O)O[C@H]2[C@H]1c2c(cc3c(c2OC)OCO3)CCN1C", "growth": "124% (inactive)"}, {"smiles": "Cc1ccc2c(-c3cc(-c4ccccc4)nc(N)c3C#N)cc(=O)oc2c1", "growth": "106% (inactive)"}, {"smiles": "C[C@]12CC[C@@H]3c4cc(OC(F)F)c(OS(N)(=O)=O)cc4CC[C@H]3[C@@H]1CC[C@@H]2O", "growth": "-49.8% (active)"}, {"smiles": "CC(=O)Oc1ccccc1C(=O)N=C1[Se]CCCN1C(=O)c1ccccc1OC(C)=O", "growth": "7.64% (active)"}, {"smiles": "N#Cc1c(-c2ccc(Cl)cc2)nc2c(c(-c3ccccc3)nn2-c2ccccc2)c1-c1ccc(O)cc1", "growth": "48.3% (inactive)"}, {"smiles": "CC(=O)c1ccc(Nc2nc(C(C)=O)c(C)s2)cc1", "growth": "99.9% (inactive)"}, {"smiles": "O=C(CCCCCCSc1nc(-c2ccccc2)cc(-c2ccccc2)n1)NO", "growth": "40% (inactive)"}, {"smiles": "Cc1cc(Cl)ccc1NS(=O)(=O)c1ccc(-c2cnc(C3CC3)o2)cc1", "growth": "-16.9% (active)"}, {"smiles": "Brc1ccc2[nH]cc(-c3nc(-c4c[nH]c5ccncc45)cs3)c2c1", "growth": "-91.6% (active)"}, {"smiles": "COc1cc(C(=O)/C=C/c2c(Cl)nc3sccn23)cc(OC)c1OC", "growth": "64.5% (inactive)"}, {"smiles": "N/C(=N\\c1nc2ccccc2s1)NC(=O)Nc1cccc2ccccc12", "growth": "-14.2% (active)"}, {"smiles": "NC1CCN(c2nc(Nc3cccc(C(F)(F)F)c3)c3c(=O)[nH]ccc3n2)CC1", "growth": "-72.2% (active)"}, {"smiles": "COc1ccc(/C=N/Nc2cc(=O)[nH]c3ccc(Cl)cc23)cc1", "growth": "11.8% (inactive)"}]}]}
